GLP1R cytotox: qHTS of GLP-1 Receptor Inverse Agonists: Cytotox Screen; hit rate 0.13% among 410,000; Potency, µM (doses to about 38.3 µM), most hits filed as inhibitors; HEK293 cAMP-luciferase reporter cells, luminescence, 24 h;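 note: loss of luciferase light is scored as toxicity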
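Here, cytotoxicity is scored as loss of luminescence. The MLSMR collection was tested on cells seeded in medium containing 10% Nu serum, with a 24 hr compound exposure preceded by 12 hours of culture.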
GLP-1R inv ag: qHTS of GLP-1 Receptor Inverse Agonists (Inhibition Mode). hit rate 1.6% among 410,000. HEK293 GLP-1R CRE-luciferase, luminescence, 24 h; GLP-1R form is constitutively active. Potency, µM (highest dose often 38.3 µM), most hits filed as inhibitors. AID 624417, 2012; note: nearly all actives have a fitted effect of over 55% in size
Target sequence (P43220 whole entry, looked up): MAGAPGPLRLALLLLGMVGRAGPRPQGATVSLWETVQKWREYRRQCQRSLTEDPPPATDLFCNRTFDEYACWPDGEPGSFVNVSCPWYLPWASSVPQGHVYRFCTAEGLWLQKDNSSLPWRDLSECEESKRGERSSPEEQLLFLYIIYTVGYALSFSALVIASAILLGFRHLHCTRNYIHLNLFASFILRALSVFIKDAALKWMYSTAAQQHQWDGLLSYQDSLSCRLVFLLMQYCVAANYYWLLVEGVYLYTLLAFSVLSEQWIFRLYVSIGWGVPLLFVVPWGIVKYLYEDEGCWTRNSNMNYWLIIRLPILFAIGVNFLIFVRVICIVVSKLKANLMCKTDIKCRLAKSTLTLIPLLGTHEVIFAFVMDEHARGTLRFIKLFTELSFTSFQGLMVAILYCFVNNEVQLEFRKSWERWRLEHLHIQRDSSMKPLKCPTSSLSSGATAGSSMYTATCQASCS
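Readout was luciferase luminescence, measured 12 min after detection reagent at room temperature. Beforehand, GLP-1R reporter HEK293 cells had sat 12 h, then received compounds for 24 hr at 37 deg C.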
ClpP mod: qHTS Assay for Activators of ClpP; ATP-dependent Clp protease proteolytic subunit (Bacillus subtilis (strain 168)), P80244; purified B. subtilis ClpP, FRET peptide cleavage, 20 min; Potency, µM (series often up to 57.5 µM); hit rate 1.9% among 340,000; AID 651965, 2013; active = well fitted falling curve with a large enough effect; inconclusive = small, poorly fitted or top-dose-only effect; inactive = no such curve, though single readings can be large or run the other way; note: the source files actives as falling curves though it sought activators and does not explain the sign; nearly all actives have a fitted effect of over 65% in size
Target sequence (P80244 whole entry, looked up): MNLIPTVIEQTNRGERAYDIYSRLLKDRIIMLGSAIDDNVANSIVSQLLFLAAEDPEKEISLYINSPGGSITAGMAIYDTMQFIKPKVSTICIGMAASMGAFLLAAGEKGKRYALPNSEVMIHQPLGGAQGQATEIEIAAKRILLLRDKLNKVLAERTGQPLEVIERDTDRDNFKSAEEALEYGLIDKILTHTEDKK
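ClpP 10 microg/mL final, pH 8 Tris/KCl buffer with BSA, glycerol, Tween-20; compound pinned in; FRET-FV substrate; RT 20 min; Ex320/Em430; ΔFRET vs ADEP 5.8 microM, DMSO, no enzyme.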
GLP-1R agonist: qHTS of GLP-1 Receptor Agonists; Glucagon-like peptide 1 receptor (Homo sapiens), P43220; HEK293 GLP-1R CRE-luciferase, luminescence, 4-6 h; cells express a hypersensitive GLP-1R form; Potency, µM (titrated, usually from 45.6 µM), usual class: activators; hit rate 0.007% among 380,000; AID 624172, 2012
LDHA inh: qHTS assay for inhibitors of human lactate dehydrogenase; activity change, % (values are at about 110 or 230 µM); purified LDHA, NADH/diaphorase-resazurin fluorescence; active compounds read low; AID 1347041, 2019; L-lactate dehydrogenase A chain (Homo sapiens), P00338; hit rate 0.15% among 480,000; in the data active = activity change below about -30%; inconclusive = mostly about -25% to -30%
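Enzyme activity of human lactate dehydrogenase 5 (2 nM; 0.06 mM NADH, 0.2 mM pyruvate, 5 min, RT) is measured via a resazurin/diaphorase fluorescence readout of residual NADH.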
p53 reactivator: qHTS assay for re-activators of p53 using a Luc reporter. Potency, µM (doses to about 92.2 µM), most hits filed as activators. H1299 p53-A138V BP100-luciferase reporter, luminescence, 24 h. hit rate 0.063% among 320,000; note: nearly all actives have a fitted effect of over 45% in size
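H1299 (p53-null), stable ts p53-A138V + BP100-Luc; 1000 cells/well, Opti-MEM/10% FBS; cpd 4 pt, 1:5; 24 h, 37 deg C, 5% CO2; detection reagent 10 min RT; luminescence.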
A number is an active result; 0 = inactive; ? = inconclusive; - = no result given. The list is not random: actives were taken first. Their share in the collection is about 2.9%. Unless noted, calls come from the whole dose curve; as a rule, active = well fitted curve in the direction sought with a large enough effect; inconclusive = small, poorly fitted or top-dose-only effect, or another doubt; inactive = no such curve, though single readings can be large; an effect the other way counts as inactive or inconclusive.

SMILES	GLP1R cytotox	GLP-1R inv ag	ClpP mod	GLP-1R agonist	LDHA inh	p53 reactivator
CC1CCN(C(=O)COC(=O)Cc2ccc(Br)cc2)CC1	0	0	0	0	0	0
Cn1c(=O)c2c(nc(CN3CCN(Cc4ccccc4)CC3)n2CCCc2ccccc2)n(C)c1=O	-	-	-	-	0	-
COc1ccc(S(=O)(=O)N(CC(=O)Nc2ccc(Br)cc2)Cc2ccccc2)cc1	0	0	?	-	0	-
COc1ccc(NS(=O)(=O)c2cc(NC(=O)c3cncc(Br)c3)ccc2OC)cc1	0	?	28µM	0	0	0
Cc1ccc(-n2ncc3c(NCC(C)C)ncnc32)c(C)c1	0	?	0	-	0	-
O=C(Oc1ccccc1Cl)c1ccccc1	0	0	0	0	0	-
Cc1ccc(NC(=O)C2=C(c3ccccc3)S(=O)(=O)CCS2(=O)=O)cc1	?	?	-	0	0	0
Cc1nc2cc(-c3ccc(F)cc3)[nH]n2c(=O)c1C	0	0	0	0	0	-
Cc1nc2ccccc2n1CCc1nc2c3ccccc3nc(SCC(=O)NCc3ccco3)n2n1	10µM	?	0	0	0	0
Nc1nc(=O)n([C@@H]2CS[C@H](CO)O2)cc1F	-	-	-	0	-	-
COC(=O)c1ccc(Sc2ccc(C)cc2)c(N)c1	0	0	28.2µM	0	0	?
O=C(O)/C=C/C(=O)Nc1ccccc1SC(F)(F)F	0	?	0	0	0	0
CCc1ccc(N2C(=O)C(Cl)=C(N3CCCCCC3)C2=O)cc1	0	10µM	0	0	0	0
COc1ccc(-c2c(NC(C)=O)n(C)c3ccccc3c2=O)cc1	0	0	25µM	0	0	0
CCN(CC)c1ccc2nc3ccccc3[n+](CC)c2c1	11µM	?	-	0	0	0
CCOc1cccc(-c2nc(-c3c[nH]c(C(=O)N4CCCC4)c3)cs2)c1	-	-	-	-	0	-
CN(CCc1ccccc1)C(=O)c1cccc(NC(=O)Cc2cccc(NC(=O)C3CCCN(S(=O)(=O)c4cccc([N+](=O)[O-])c4)C3)c2)c1 (configuration not stated)	0	0	0	0	0	-
COc1cc(NC(=O)Nc2ccccc2OC)c(OC)cc1NC(=O)CN1CCCCC1	0	?	0	0	0	0
Cc1noc(C)c1CSCC(=O)Nc1cc(S(=O)(=O)N2CCOCC2)ccc1OCC(F)(F)F	0	0	0	0	0	0
Cc1cc(C)c(NC(=S)N(CCCN2CCN(C)CC2)Cc2cccs2)c(C)c1	0	?	-	0	0	0
Cc1nc2cc(C(=O)N3CCc4ccccc43)ccc2n1-c1ccc(F)c(F)c1	0	0	0	0	0	0
COc1cccc(CCNC(=O)Cn2c(-c3cccs3)cc3ccccc32)c1	0	0	0	0	0	-
CC1=C(C(=O)Nc2ccccc2C(=O)N2CCCCC2)SCCO1	0	0	0	0	0	0
Cc1cc(S(=O)(=O)NC[C@H]2O[C@@H](n3cnc4c(N)ncnc43)[C@H](O)[C@@H]2O)c(C)s1	0	?	0	0	0	0
CCn1c(SCC(N)=O)nnc1-c1ccc(S(=O)(=O)N2CCN(C)CC2)cc1	0	0	31.6µM	0	0	0
SMILES	GLP1R cytotox	GLP-1R inv ag	ClpP mod	GLP-1R agonist	LDHA inh	p53 reactivator
CNc1ccccc1C(=O)OC(C)C(=O)Nc1ccc(Cl)cn1 (configuration not stated)	?	?	25.1µM	0	0	0
O=C1CC(c2nc3ccccc3n2CCCCOc2ccccc2)CN1c1ccccc1Cl (configuration not stated)	0	10µM	0	-	0	-
CCN(CC)CCN(C(=O)c1ccc(S(=O)(=O)N2CCCCC2)cc1)c1nc2cc3c(cc2s1)OCO3	0	?	-	0	0	0
OC(COc1ccc(CNCCc2ccccc2F)cc1)CN1CCCCC1 (configuration not stated)	0	5µM	0	0	0	0
CCC(C(=O)OCC(=O)Nc1ccc(OC)cc1OC)c1ccccc1 (configuration not stated)	0	?	-	0	0	0
CCOC(=O)C(C(=O)OCC)C1N=C(N)N=C2Oc3ccccc3N21 (configuration not stated)	0	0	25µM	0	0	0
COc1ccc(-c2cc(-c3cc(C)ccc3O)[nH]n2)cc1	?	10µM	-	0	0	0
O=[N+]([O-])c1ccc(NNC(=S)Nc2ccc(F)cc2)cc1	?	0	0	0	0	28.2µM
CCn1cc(C(=O)NCc2cccc(F)c2)c(=O)c2cc(F)c(N3CCN(C(=O)c4ccco4)CC3)cc21	?	?	25µM	0	0	0
Cc1ccc2cc(C#N)c(NCCNC(=O)C3CC3)nc2c1C	0	0	35µM	0	0	0
O=C(COc1ccc(Br)cc1)Nc1ccccc1N1CCCC1	0	0	0	0	0	0
COc1ccccc1CNS(=O)(=O)c1c(C)nc2sc(C)cn2c1=O	0	0	32µM	-	0	-
O=C(/C=C/Nc1ccc(Oc2ccccc2)cc1)c1ccccc1	-	-	-	-	0	-
CCOc1ccc2nc(NCCNC(=O)CC)c(C#N)cc2c1	0	0	?	0	0	0
CCc1ccc(N2C(=O)c3ccc4c5c(ccc(c35)C2=O)CC4)cc1	0	0	25µM	0	0	0
CCCC(=O)N1CCC1(C)C(=O)NS(=O)(=O)c1ccc(C#N)cc1 (configuration not stated)	0	0	0	0	0	-
CC(=O)Nc1sc(C)c(C)c1C(=O)OCC(=O)N(C)C1CCS(=O)(=O)C1 (configuration not stated)	0	0	35.5µM	0	0	0
CC1=Nc2cc(C(=O)NC3CCC(C)CC3)ccc2Sc2c(C)ccc(C)c21 (configuration not stated)	?	0.79µM	0	0	0	-
Cc1[nH]n(-c2ccccc2)c(=O)c1/C=N/N1C(=O)c2cccc3cccc(c23)C1=O	?	13µM	-	0	0	0
O=C(COc1ccccc1Cl)Nc1ccc2[nH]c(=O)[nH]c2c1	0	0	16µM	0	0	0
CC(OC(=O)c1ccccc1NCc1ccco1)C(=O)Nc1ncc(Cl)cc1Cl (configuration not stated)	0	?	31.6µM	0	0	0
Cc1cc(SCC(=O)NCC(c2cccs2)N2CCOCC2)c(C)cc1Br (configuration not stated)	0	11µM	0	0	0	0
COc1ccc(-c2n[nH]c(C)c2-c2ccc(Cl)cc2)c(O)c1	?	?	0	0	0	0
CSc1cccc(NC(=S)N2CCCN(Cc3cccc(Cl)c3)C2)c1	0	3.5µM	-	0	0	0

Compound activity from PubChem BioAssay.
